Compound activity from PubChem.
In the library only some 3% were active in any assay of this set; here they are far more common.
KKLEB cytotox – CF airway cell cytotoxicity counter-screen; 360,000 tested, 0.36% active; KKLEB CF airway cells viability, ATPlite luminescence, overnight; active compounds read low; cells stimulated with P. aeruginosa culture filtrate; AID 602141; activity change (cytotoxicity), % at 5 µM;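 active = corrected activity change at or below -50% at 5 µM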
Peg3 promoter – Peg3 promoter activity inhibition. HeLa PEG-Prom luciferase reporter, luminescence, overnight. inhibition, % at 20 µM. 360,000 tested, 1.7% active;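 active = inhibition of at least 50% at 20 µM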
ABHD5 PLIN5 PPI – inhibitors of human ABHD5-perilipin-5 interaction; Split G. princeps luciferase complementation, luminescence, 4 h; inhibition, % at 4 µM; Q00G26+Q8WTS1; 360,000 tested, 0.78% active; AID 602281;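 active = inhibition above the mean inhibition across every tested compound plus 3 SD, cut at about 22% in these data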
HIF-2a inh – inhibitors of HIF-2a. 786-0 RCC cells HIF-2a reporter, luciferase luminescence, overnight. inhibition, % at 18.8 µM. 360,000 tested, 0.72% active;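 active = inhibition of the luminescence signal of 40% or more relative to plate controls, in a single-dose primary screen at 18.75 µM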
TRPM1 prom inh – MITF TRPM1 promoter inhibition in SK-MEL-5 cells. SK-MEL-5 TRPM1 promoter luciferase, 24 h. inhibition, % at 12.5 µM. 330,000 tested, 0.83% active;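 active = mean inhibition across replicates of 60% or more, whatever share of single replicates reaches that level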
CF NFkB inh – inhibitors of cystic fibrosis induced NF-kB | KKLEB NF-kB-GFP reporter, PAF-induced, GFP fluorescence overnight | inhibition, % at 5 µM | 360,000 tested, 0.86% active;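 active = at least 50% inhibition at 5 µM, scaled per plate between neutral and stimulator controls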;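 note: PAF is a Pseudomonas aeruginosa culture filtrate used as stimulus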
Mdm2-MdmX confirm – Mdm2/MdmX (human) interaction inhibition, confirmed; SaOS-2 split-luciferase Mdm2/MdmX complementation, luminescence; shares compounds with HIF-2a inh; inhibition, % at 8 µM; 740 tested, 99% active; AID 504601;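 active = mean inhibition of the luminescence signal across two replicates at or above 26 percent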
HIF-2a conf – confirmation of HIF-2a inhibitors. 1,800 tested, 56% active. 786-0 RCC cells, HIF-2a luciferase reporter luminescence, overnight. AID 651580. inhibition, % at 18.8 µM. shares compounds with HIF-2a inh;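 active = mean inhibition across four replicates of at least 40 percent at the single tested concentration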
HIF-1a cs – inhibits HIF-1a reporter, a counter-screen for HIF-2a inhibitors | 1,800 tested, 72% active | inhibition, % at 18.8 µM | shares compounds with HIF-2a inh | MiaPaCa-2 HIF-1a luciferase reporter, desferoxamine, overnight;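 active = mean inhibition of the reporter signal across four replicates at the single tested dose of 50% or more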
Numbers stand for hits; 0 = inactive; - = no result shown.

SMILES	KKLEB cytotox	Peg3 promoter	ABHD5 PLIN5 PPI	HIF-2a inh	TRPM1 prom inh	CF NFkB inh	HIF-2a conf	HIF-1a cs	others
COCCCNC(=O)COc1ccc(-c2nccc(-c3ccccn3)n2)cc1	0	0	0	40.2	0	0	0	0
CC(=O)Nc1ccc(Oc2sc(C(=O)c3ccccc3)c(N)c2C#N)cc1	0	0	0	54	0	0	43	0
Cc1coc2cc3oc(=O)c(CC(=O)N[C@@H](CC(C)C)C(=O)O)c(C)c3cc12	0	0	0	46	0	0	0	0
Cn1c(COc2cccc3ccccc23)nnc1SCC(=O)OC1CCCCC1	0	0	0	67	0	0	0	0
Cc1ccc2cc(/C=N/NC(=O)c3ccc(F)cc3)c(Cl)nc2c1	0	0	0	0	0	0	-	-
O=C(Cn1ccc2ccccc2c1=O)NCC(=O)Nc1ccc(F)cc1F	0	0	0	0	0	0	-	-
CCOC(=O)COc1ccc(S(=O)(=O)N2CCN(c3ccc(F)cc3)CC2)cc1	0	0	0	43	0	0	0	0
O=C(Nc1ccc(NC(=O)c2ccco2)cc1)c1ccc2c(c1)OCCO2	0	0	0	46	0	0	69	0
O=C(Nc1ccc(Cl)cc1Cl)c1cccc(N2C(=O)C=CC2=O)c1	0	108.4	0	44.3	0	0	80.0	0
OCC1OC(n2ccc3c2ncn2ncnc32)C(O)C1O (stereo not given)	-57.1	0	0	54.0	-	68.4	0	54.1
CC(C)(C)c1ccc(C(=O)NCCCN2CCN(CCCNC(=O)c3ccc(C(C)(C)C)cc3)CC2)cc1	-71	109	0	73	90	0	-	-	Mdm2-MdmX confirm=102
Cc1coc2cc3oc(=O)c(CCC(=O)N[C@@H](CCCNC(N)=O)C(=O)O)c(C)c3cc12	0	0	0	0	0	0	-	-
COc1ccc(/C=N/NC(=O)c2cccc([N+](=O)[O-])c2)c2ccccc12	0	0	0	57	0	0	0	0
O=C(Nc1cccc(C(=O)O)c1)Nc1ccccc1Cl	0	0	0	40	0	0	0	0
O=C1C(=O)c2ccc(-c3ccccc3)cc2-c2ccccc21	-100.3	101.4	0	93.2	103.9	102.5	-	-	Mdm2-MdmX confirm=103.2
CCCn1c(Nc2nc3ccccc3n2C)nc2ccccc21	0	90	0	91	0	0	58	105	Mdm2-MdmX confirm=103
COC(=O)[C@@]1(Cc2ccc(F)cc2)[C@H]2c3cc(C(=O)N(C)C)n(CCO)c3C[C@H]2CN1C(=O)c1ccccc1	-	-	0	0	-	-	-	-
CC(=O)Nc1ccc(NC(=O)c2oc3cc(C)c(C)cc3c2C)cc1	0	0	0	52.5	0	0	74.0	0
O=C(COc1ccc(S(=O)(=O)N2CCOCC2)cc1)N1CCc2ccccc2C1	0	0	0	0	0	0	-	-
COc1ccccc1CCC(=O)OCC(=O)Nc1ccc(S(N)(=O)=O)cc1	0	0	0	0	0	0	-	-
Cc1ccc(CN2CC(C(=O)NCC(=O)Nc3c(C)cccc3C)CC2=O)cc1 (stereo not given)	0	0	0	0	0	0	-	-
C#CCN(C[C@@H]1[C@@H](OC(=O)NCc2ccco2)[C@@H](OC(=O)NCc2ccco2)CN(C(=O)OC(C)C)N1C(=O)OC(C)C)S(=O)(=O)c1ccc(C)cc1	0	0	0	44	-	0	0	89
CN(C)/C=N/c1ncc(-c2ncc(C(F)(F)F)cc2Cl)cn1	0	0	0	0	0	0	-	-
CCc1nnc(N/N=C/c2cc(Br)c(O)cc2O)n1N	0	0	0	0	0	0	-	-
COc1ccc(CCN(C)C(=S)Nc2cccc(C)c2)cc1OC	0	0	0	0	0	0	-	-
O=C(N/N=C/c1ccc([N+](=O)[O-])s1)c1cccc(Br)c1	0	0	0	0	82	0	-	-	Mdm2-MdmX confirm=63
O=C(Nc1ccc2c(c1)OCO2)c1cc(C2CCCCN2S(=O)(=O)c2cccs2)on1 (stereo not given)	0	0	0	0	-	0	-	-
COc1ccc(CN2C(=NC(=O)c3ccccc3)SC3CS(=O)(=O)CC32)cc1 (stereo not given)	0	0	0	0	0	0	-	-
Cc1cccc(-c2noc(-c3ccc4c(c3)OCO4)n2)c1	0	0	0	0	0	0	-	-
